# Compound activity from PubChem.
# The entries come from a sample that favours hits as a whole.
# HT1080NT lethal – qHTS for induction of synthetic lethality in tumor cells producing 2HG: qHTS for the HT-1080-NT fibrosarcoma cell line; HT-1080-NT fibrosarcoma viability, CellTiter-Glo ATP luminescence, 48 h; Potency, µM (top dose mostly 46.1 µM), without a hit: at the top dose activity, negative = less viability, usual class: cytotoxic; hit rate 1.6% among 360,000; AID 686970, 2013;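 also: NT is the 2HG producing partner of a matched IDH1 knockdown line; potency is read from the fitted curve at half-maximal effect; 0% = DMSO-treated cells and -100% = media-only wells without cells; nearly all actives have a fitted effect of over 55% in size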
#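 Read-out is CellTiter-Glo luminescence after 10 minutes at room temperature, following 48 hours' compound treatment of HT-1080-NT cells (750 cells/well, RPMI, 5% FBS, 37 degrees C).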
# DT40 TDP1 CPT – qHTS for Inhibitors of human tyrosyl-DNA phosphodiesterase 1 (TDP1): qHTS in cells in presence of CPT; chicken DT40 Tdp1-/-;hTDP1 cells + 20 nM CPT, ATP luminescence, 48 h; Potency, µM (top dose mostly 46.2 µM), for the others: at the highest dose activity change, negative = growth inhibition, most hits filed as inhibitors; hit rate 12% among 420,000; AID 686979, 2013; also: potency is read from the fitted curve at half-maximal effect; nearly all actives have a fitted effect of over 55% in size
#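 Cell growth measured by CellTiter-Glo luminescence after a minimum 48 h, 37 C compound exposure with 20 nM CPT in Tdp1-knockout DT40 cells stably expressing hTDP1, seeded 400/well; qHTS titration format.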
# HT1080 IDH1KD tx – qHTS for induction of synthetic lethality in tumor cells producing 2HG: qHTS for the HT-1080-IDH1KD cell line. HT-1080 IDH1 knockdown viability, ATP luminescence, 48 h. Potency, µM (doses to about 46.1 µM), inactives show top-dose activity, negative = toxicity, actives largely listed as cytotoxic. hit rate 2% among 360,000;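 also: potency is read from the fitted curve at half-maximal effect; 0% = DMSO wells and -100% = cell-free medium wells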
#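 Assay cells: HT-1080 with IDH1 knockdown, 750 per well, RPMI/5% FBS. Exposure: 48 h at 37 °C following 2 h pre-incubation. Read: CellTiter-Glo luminescence; fitted concentration-response, curve class assigned.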
# IL-1B inflam inh – qHTS for Inhibitors of Inflammasome Signaling: IL-1-beta AlphaLISA Primary Screen; THP-1 LPS/ATP IL-1B secretion, AlphaLISA, 16 h; active compounds read low; activity change, % at 57.5 µM; hit rate 4.7% among 360,000; in the data active = activity change below about -50%; inconclusive = mostly about -30% to -49%
#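 THP-1 cells pretreated 1 hr with compounds (up to 57.5 uM final), then stimulated with LPS (250 ng/mL final) plus ATP (1.25 mM final); secreted IL-1B measured by AlphaLISA after 16 hr, decreased signal indicating inhibition.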
# DT40 TDP1 no CPT – qHTS for Inhibitors of human tyrosyl-DNA phosphodiesterase 1 (TDP1): qHTS in cells in absence of CPT; DT40 Tdp1-/- hTDP1 cells, no CPT, ATP luminescence, 48 h; Potency, µM (highest dose often 46.2 µM), for the others: top-dose activity change, negative = growth inhibition, usual class: inhibitors; hit rate 15% among 420,000; also: potency is read from the fitted curve at half-maximal effect; nearly all actives have a fitted effect of over 55% in size
#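 Growth of hTDP1-complemented DT40 Tdp1-knockout cells is measured by ATP luminescence after at least 48 hr compound exposure at 37 °C, with DMSO substituting for the 20 nM CPT used in the parallel screen.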
# 12-LOX inh – Primary qHTS assay for inhibitors of human arachidonate 12S-lipoxygenase (ALOX12): Round 2 | AID 1671190, 2021 | purified 12hLO, xylenol orange hydroperoxide absorbance | hit rate 1.1% among 580,000 | Polyunsaturated fatty acid lipoxygenase ALOX12 (Homo sapiens), P18054 | Potency, µM (highest dose often 108 µM), for the others: at the top dose activity change, negative = inhibition, hits mostly inhibitors; also: potency is read from the fitted curve at half-maximal effect
# Target sequence (P18054 whole entry, looked up): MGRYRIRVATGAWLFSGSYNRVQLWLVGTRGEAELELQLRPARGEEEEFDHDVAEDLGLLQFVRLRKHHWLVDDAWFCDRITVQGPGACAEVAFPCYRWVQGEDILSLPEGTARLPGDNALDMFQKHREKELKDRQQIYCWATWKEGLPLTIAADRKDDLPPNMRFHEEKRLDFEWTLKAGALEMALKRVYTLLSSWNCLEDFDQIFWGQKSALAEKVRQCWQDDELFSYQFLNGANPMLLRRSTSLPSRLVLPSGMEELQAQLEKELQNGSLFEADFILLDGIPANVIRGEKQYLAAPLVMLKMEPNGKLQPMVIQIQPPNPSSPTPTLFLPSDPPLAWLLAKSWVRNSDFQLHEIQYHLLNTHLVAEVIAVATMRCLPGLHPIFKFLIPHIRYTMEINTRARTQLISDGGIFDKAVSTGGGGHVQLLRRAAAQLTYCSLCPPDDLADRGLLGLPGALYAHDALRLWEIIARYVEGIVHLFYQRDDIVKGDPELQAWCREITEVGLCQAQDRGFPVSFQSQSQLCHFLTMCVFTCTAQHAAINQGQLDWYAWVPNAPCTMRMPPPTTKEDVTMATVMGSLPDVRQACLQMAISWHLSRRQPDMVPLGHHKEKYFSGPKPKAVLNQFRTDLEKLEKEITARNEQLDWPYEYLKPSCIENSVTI
#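 Purified human 12hLO (150 nM final) in 25 mM Hepes, 0.01% Triton X-100, pH 7.0 was preincubated 15 min at room temperature with compound. Then 40 uM arachidonic acid was added, 30 min. Hydroperoxide was read by Fe-XO absorbance ratio 573/405 nm.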
# Active calls of the source: *; ? = inconclusive; . = not tested or not shown; ! = not confirmed by another sample. Unless noted, calls follow the shape of the dose curve; as a rule, active = well fitted curve in the direction sought with a large enough effect; inconclusive = small, poorly fitted or top-dose-only effect, or another doubt; inactive = no such curve, though single readings can be large; an effect the other way counts as inactive or inconclusive. Unless noted, % is scaled to controls: 0 for no effect and ±100 for the full control effect.
SMILES,HT1080NT lethal,DT40 TDP1 CPT,HT1080 IDH1KD tx,IL-1B inflam inh,DT40 TDP1 no CPT,12-LOX inh
O=C(C=Cc1ccc2c(c1)OCO2)C=Cc1ccc2c(c1)OCO2,7%,?,11%,-18,23µM*,?
Nc1nc2c(ncn2C2CC(O)C(CO)O2)c(=O)[nH]1 (configuration not stated),.,10µM*,.,.,5.8µM*,.
CCn1c(/C=C/c2cccc([N+](=O)[O-])c2)nc2ccccc2c1=O,14%,?,9%,-24,?,0%
CCc1nc2c(c(-c3ccc(O)cc3)n1)CCN(Cc1cccc(C(F)(F)F)c1)CC2,.,.,.,.,.,-1%
CCOc1ccc(NS(=O)(=O)c2csc(C(N)=O)c2)cc1,-3%,?,0%,-17,?,7%
CC(=O)OCC(=O)C1(O)CCC2C3CCC4=CC(=O)CCC4(C)C3(Cl)C(O)CC21C (configuration not stated),23%,?,23%,-28,?,-5%
CCOC(=O)c1sc(Nc2ccccc2)nc1C(F)(F)F,.,.,.,.,.,40µM*
COc1ccc(C(=O)/C=C/c2cccs2)c(OC(=O)c2cccs2)c1,.,.,.,.,.,-20%
Cc1nn(CCCC(=O)N2CCN(c3ccc(F)cc3)CC2)c(C)c1[N+](=O)[O-],-3%,16µM*,-2%,-24,21µM*,-10%
CCOc1ccc(N2C(=O)/C(=C\c3ccccc3OC)S(=O)(=O)C2c2cccc([N+](=O)[O-])c2)cc1 (configuration not stated),9%,15µM*,1%,-7,16µM*,0%
CCC(=O)N1CCC(N2CC(OC)C23CCOCC3)CC1 (configuration not stated),.,.,.,.,.,32%
CN1CCCN(C(=O)c2ccccc2C(F)(F)F)c2ccccc21,.,.,.,.,.,30%
C(/CCc1ccccc1)=N\Nc1nc2ccccc2[nH]1,?,?,?,20,18µM*,?
O=C1OC(Nc2nc(-c3ccc(F)cc3)cs2)c2ccccc21 (configuration not stated),?,15µM*,23µM*,-92*,23µM*,0%
CC(C)NC(=O)C(NC(=O)c1ccc2c(c1)OCO2)C1CCN(C(=O)c2ccc(Cl)cc2)CC1 (configuration not stated),.,.,.,.,.,10%
Cc1cccc(NC(=O)CCc2nc3sc4c(c3c(=O)[nH]2)CCCC4)c1,-11%,?,-5%,0,?,-28%
CCN(CCCNC(=O)c1cc2c(=O)n(C)c3ccccc3c2s1)c1ccccc1,.,?,.,.,15µM*,4%
O=C1CSC(c2ccccc2)N1Cc1ccccc1 (configuration not stated),.,.,.,.,.,-2%
COc1ccc(Nc2nc(N)c(C(=O)c3ccc(OC)c(OC)c3)s2)cc1,.,.,.,.,.,4%
COc1ccc(CNC(=O)c2cccc(S(=O)(=O)N3CCCCC3)c2)cc1OC,-14%,13µM*,-16%,-14,?,-21%
C/C(=N\NC(=O)C(N)=O)c1cccc(C(F)(F)F)c1,5%,7%,2%,2,-1%,7%
CCOc1ccc(OCC)c(-c2c(=O)n(OCc3ccc(C(C)(C)C)cc3)c3ccccc3[n+]2[O-])c1,20%,21µM*,-6%,-29,18µM*,7%
C=CCN=c1scc(-c2ccc(F)cc2)n1/N=C/c1ccccn1,-1%,2.6µM*,?,?,2.6µM*,-11%
CC(C)OCCCN1C(=O)c2[nH]nc(-c3ccccc3O)c2C1c1cccc(OCc2ccccc2)c1 (configuration not stated),.,10µM*,.,.,?,-11%
